This passage reports pKD results from ChEMBL document CHEMBL5598561, “ASAP - In vitro binding kinetics” (2024).

The assay concerns the target Nonstructural protein 3 (Zika virus) (UniProt A0A024AXB9). The following applies: PRVABC59, Concentration 10.0 uM.

Nonstructural protein 3 (Zika virus), sequence (A0A024AXB9 as listed by the source): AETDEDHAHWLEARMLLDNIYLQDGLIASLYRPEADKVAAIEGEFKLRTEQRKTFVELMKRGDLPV

On to `CC(C)c1cc(Br)cc(C(=O)Nc2ccc3c(c2)CNC3)c1`, for which the pKD by setting is: (Immobilization level 10000.0 pg/mm2, Rmax 17.0 pg/mm2, ka 881880.966 M-1s-1, kd 1.212 1/s) 5.86; (Immobilization level 12000.0 pg/mm2, Rmax 74.0 pg/mm2, ka 247931.968 M-1s-1, kd 0.872 1/s) 5.45; (Immobilization level 13000.0 pg/mm2, Rmax 30.0 pg/mm2, ka 643252.953 M-1s-1, kd 1.046 1/s) 5.79.

`Cc1ncc(Br)cc1C(=O)Nc1ccc2c(c1)CNC2`: the pKD came to 5.3 (Immobilization level 3900.0 pg/mm2, Rmax 35.0 pg/mm2, ka 305396.759 M-1s-1, kd 1.511 1/s); 5.3 (Immobilization level 4900.0 pg/mm2, Rmax 50.0 pg/mm2, ka 284203.309 M-1s-1, kd 1.434 1/s); 5.18 (Immobilization level 5500.0 pg/mm2, Rmax 66.0 pg/mm2, ka 223031.106 M-1s-1, kd 1.457 1/s); 5 (Immobilization level 12000.0 pg/mm2, Rmax 11.0 pg/mm2, ka 147874.405 M-1s-1, kd 1.474 1/s); 5.24 (Immobilization level 13000.0 pg/mm2, ka 192202.373 M-1s-1, kd 1.118 1/s).

With `O=C(Nc1ccc2c(c1)CNC2)c1cc(C(F)(F)F)cc2[nH]ccc12`, the pKD by setting is: (Immobilization level 3900.0 pg/mm2, Rmax 30.0 pg/mm2, ka 544431.648 M-1s-1, kd 0.73 1/s) 5.87; (Immobilization level 4900.0 pg/mm2, Rmax 46.0 pg/mm2, ka 302890.351 M-1s-1, kd 0.564 1/s) 5.73; (Immobilization level 5500.0 pg/mm2, Rmax 46.0 pg/mm2, ka 376673.864 M-1s-1, kd 0.583 1/s) 5.81; (Immobilization level 10000.0 pg/mm2, Rmax 31.0 pg/mm2, ka 377188.867 M-1s-1, kd 0.653 1/s) 5.76; (Immobilization level 12000.0 pg/mm2, Rmax 50.0 pg/mm2, ka 339395.125 M-1s-1, kd 0.433 1/s) 5.89; (Immobilization level 13000.0 pg/mm2, Rmax 43.0 pg/mm2, ka 290221.417 M-1s-1, kd 0.559 1/s) 5.71.

As for `O=C(Nc1ccc2c(c1)CNCC2)c1cc(Cl)cc2[nH]ncc12`, the pKD runs as follows: (Immobilization level 10000.0 pg/mm2, Rmax 29.0 pg/mm2, ka 396120.04 M-1s-1, kd 1.246 1/s) 5.5; (Immobilization level 12000.0 pg/mm2, Rmax 39.0 pg/mm2, ka 584891.909 M-1s-1, kd 0.796 1/s) 5.87; (Immobilization level 13000.0 pg/mm2, Rmax 25.0 pg/mm2, ka 840035.203 M-1s-1, kd 1.038 1/s) 5.91.

As to `CNCc1ccc(NC(=O)c2cc(Cl)cc3[nH]ncc23)cc1`, the pKD reads like this: (Immobilization level 3900.0 pg/mm2, Rmax 37.0 pg/mm2, ka 226628.924 M-1s-1, kd 2.375 1/s) 4.98; (Immobilization level 4900.0 pg/mm2, Rmax 68.0 pg/mm2, ka 224620.672 M-1s-1, kd 2.867 1/s) 4.89; (Immobilization level 5500.0 pg/mm2, Rmax 65.0 pg/mm2, ka 234270.717 M-1s-1, kd 2.589 1/s) 4.96; (Immobilization level 10000.0 pg/mm2, Rmax 32.0 pg/mm2, ka 593939.753 M-1s-1, kd 4.324 1/s) 5.14; (Immobilization level 12000.0 pg/mm2, Rmax 64.0 pg/mm2, ka 470578.84 M-1s-1, kd 3.187 1/s) 5.17; (Immobilization level 13000.0 pg/mm2, Rmax 38.0 pg/mm2, ka 481481.04 M-1s-1, kd 3.216 1/s) 5.17.

For the compound `O=C(Nc1ccc2c(c1)CCNCC2)c1cc(Cl)cc2[nH]ncc12`, the pKD by setting is: (Immobilization level 3900.0 pg/mm2, Rmax 28.0 pg/mm2, ka 176787.489 M-1s-1, kd 0.385 1/s) 5.66; (Immobilization level 4900.0 pg/mm2, Rmax 58.0 pg/mm2, ka 81779.894 M-1s-1, kd 0.366 1/s) 5.35; (Immobilization level 5500.0 pg/mm2, Rmax 55.0 pg/mm2, ka 98394.506 M-1s-1, kd 0.363 1/s) 5.43; (Immobilization level 10000.0 pg/mm2, Rmax 51.0 pg/mm2, ka 117713.558 M-1s-1, kd 0.472 1/s) 5.4; (Immobilization level 12000.0 pg/mm2, Rmax 47.0 pg/mm2, ka 102680.383 M-1s-1, kd 0.29 1/s) 5.55; (Immobilization level 13000.0 pg/mm2, Rmax 85.0 pg/mm2, ka 77805.794 M-1s-1, kd 0.391 1/s) 5.3.

In the case of `N[C@H]1CCCc2ccc(NC(=O)c3cc(Cl)cc4[nH]ncc34)cc21`, the pKD by setting is: (Immobilization level 3900.0 pg/mm2, Rmax 27.0 pg/mm2, ka 296746.451 M-1s-1, kd 1.513 1/s) 5.29; (Immobilization level 4900.0 pg/mm2, Rmax 56.0 pg/mm2, ka 115778.511 M-1s-1, kd 1.284 1/s) 4.96; (Immobilization level 5500.0 pg/mm2, Rmax 46.0 pg/mm2, ka 170057.868 M-1s-1, kd 1.305 1/s) 5.12; (Immobilization level 10000.0 pg/mm2, Rmax 44.0 pg/mm2, ka 295859.47 M-1s-1, kd 1.578 1/s) 5.27; (Immobilization level 12000.0 pg/mm2, Rmax 41.0 pg/mm2, ka 173417.805 M-1s-1, kd 0.975 1/s) 5.25; (Immobilization level 13000.0 pg/mm2, Rmax 62.0 pg/mm2, ka 213953.785 M-1s-1, kd 1.191 1/s) 5.25.

For the compound `O=C(Nc1ccc2c(c1)CNC2)c1cc(Br)cc2[nH]c(-c3ccccc3)nc12`, the pKD (Immobilization level 10000.0 pg/mm2, Rmax 3.0 pg/mm2, ka 184994.652 M-1s-1, kd 0.296 1/s) is 5.79; the pKD (Immobilization level 12000.0 pg/mm2, Rmax 13.0 pg/mm2, ka 22744.722 M-1s-1, kd 0.309 1/s) was found to be 4.87; the negative-log KD (pKD) (Immobilization level 13000.0 pg/mm2, ka 103523.991 M-1s-1, kd 0.302 1/s) turned out to be 5.54.

Turning to `CC(C)COc1ccc(Cl)cc1C(=O)Nc1ccc2c(c1)CNC2`, the negative logarithm of the KD (pKD) was found to be 4.61 (Immobilization level 10000.0 pg/mm2, Rmax 31.0 pg/mm2, ka 259814.072 M-1s-1, kd 6.366 1/s); 4.88 (Immobilization level 12000.0 pg/mm2, Rmax 37.0 pg/mm2, ka 228783.03 M-1s-1, kd 3.033 1/s); 4.83 (Immobilization level 13000.0 pg/mm2, Rmax 33.0 pg/mm2, ka 351290.772 M-1s-1, kd 5.134 1/s).
